Assay outcomes from PubChem BioAssay.
Cardio protect = myocardial damage modulation in H9c2 cells | H9c2 cardiomyocytes, H2O2 injury protection, ATPLite, 2 h | hit rate 0.63% among 360,000 | protection from H2O2 cell death, % at 20 µM | AID 588492;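 active means compounds giving at least 50% protection of heart cells from peroxide-induced death in the single-dose screen, raw or plate-pattern-corrected value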
NR2F2 inh = inhibitors of human COUP-TFII (NR2F2). hit rate 0.7% among 370,000. HEK293T NGFI-A luciferase reporter, luminescence. P24468. inhibition, % at 8.6 µM;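 active means inhibition above a per-plate cutoff, mean inhibition of test wells between control levels plus 3 SD, cut at about 38% in these data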;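 further: cells cotransfected with COUP-TFII expression vector driving the NGFI-A reporter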
Gli-Sufu antag = blocks Gli-Sufu signaling in a luciferase reporter | hit rate 0.74% among 340,000 | AID 588413 | inhibition, % at 5 µM | Sufu-KO-LIGHT fibroblasts, Gli luciferase reporter luminescence;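 active means inhibition above about 55%, limit read from the data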
GalR3 antag = blocks the human galanin receptor 3. inhibition, % at 3 µM. hit rate 0.44% among 360,000. HEK293 GalR3-CNG cAMP membrane potential fluorescence; galR3 body fused to GalR1 C-terminus;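 active means inhibition above the screen-wide average plus 3 SD, cut at about 13% in these data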;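 further: forskolin and galanin both at EC90 stimulate the cells; cAMP rise reported by CNG channel membrane potential dye signal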
Target sequence (O60755 1-299 limits assumed): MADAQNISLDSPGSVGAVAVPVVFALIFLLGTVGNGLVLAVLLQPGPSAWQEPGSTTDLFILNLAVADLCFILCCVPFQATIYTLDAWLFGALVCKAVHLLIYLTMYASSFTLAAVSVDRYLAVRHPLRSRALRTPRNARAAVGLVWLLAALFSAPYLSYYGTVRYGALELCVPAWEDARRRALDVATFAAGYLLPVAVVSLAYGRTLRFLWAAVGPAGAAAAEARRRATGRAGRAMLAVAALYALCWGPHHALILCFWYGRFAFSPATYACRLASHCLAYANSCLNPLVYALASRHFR
GAA850 FXN act = activators of GAA850 frataxin (FXN) promoter; HEK293 lucGAA850 FXN promoter luciferase reporter, 24 h; percent of 10 µM SAHA response; activation, % at 6 µM; hit rate 0.56% among 360,000; AID 540364;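 active means activation above the average of all compounds screened plus 3 SD, cutoff fixed separately per campaign, cut at about 7.5% in these data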
SMARCA2 act = SMARCA2 function activation, primary screen. MG213 cells, MMTV-luciferase reporter, dexamethasone, overnight. AID 652017. hit rate 1% among 370,000. activation, % at 9.1 µM; in the data active means activation above about 7.8%
GAA30 counter = counter-screen for GAA850 frataxin promoter activators: GAA30 promoter activation; shares compounds with GAA850 FXN act; HEK293 lucGAA30 FXN promoter luciferase, 24 h; DMSO = 0%, 5 µM ipriflavone = 100%; activation, % at 6 µM; hit rate 66% among 1,900;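 active means mean activation above the mean of solvent-only control wells plus 3 SD, cut at about 22% in these data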;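 further: counterscreen of GAA850 promoter hits where activity marks nonselective or luminescence artifacts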
GAA850 confirm = confirmation of GAA850 frataxin (FXN) promoter activators; shares compounds with GAA850 FXN act; HEK293 lucGAA850 FXN promoter luciferase reporter, 24 h; 100% = activation by SAHA; activation, % at 6 µM; hit rate 86% among 1,900;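 active means mean activation above a set limit taken from the primary screen, cut at about 8% in these data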
Hits are given with their value; – = inactive; · = not tested or not shown. A selection: hits, their analogues and other compounds. The true share with any hit is near 3.4%.

SMILES	Cardio protect	NR2F2 inh	Gli-Sufu antag	GalR3 antag	GAA850 FXN act	SMARCA2 act	GAA30 counter	GAA850 confirm
Oc1csc(Cc2nc(-c3ccc4ccccc4c3)cs2)n1	–	–	–	–	10.2	–	63.4	42.6
COC(=O)C1=C(C)N=C2SCCC(=O)N2C1/C=C/c1ccccc1 (stereo not drawn)	–	–	–	–	8.0	–	–	–
C=CCn1c(-c2cccs2)nc2nc3ccccc3nc21	–	–	–	–	8.1	–	80	24
O=C(N/N=C\c1cccc(Cl)c1)c1n[nH]c2c1CCCC2	–	–	–	–	10.2	–	72.6	19.9
O=C(N/N=C/c1ccc(OC(=O)c2ccco2)cc1)c1ccccn1	–	–	–	–	7.8	–	115	33
O=S(Cc1ccc(Br)cc1)Cc1nnc(SCc2c(F)cccc2Cl)n1-c1ccccc1 (stereo not drawn)	–	–	–	–	–	–	·	·
COc1cccc(C(=O)c2sc(NC(C)C)nc2N)c1	–	–	–	–	12	–	69	89
CCOC(=O)C1=NOC(C(=O)NC2CCCC2)(C(=O)c2ccc(OC)cc2)C1 (stereo not drawn)	·	–	·	·	·	–	·	·
CC(=O)c1sc(Nc2cccc(C)c2)nc1C	–	–	–	–	7.8	–	100.7	31.3
COc1ccc(/C=N/NC(=O)c2ccc(=O)[nH]n2)cc1OC	–	–	–	–	–	–	·	·
Cc1ccc(-c2nc(CSCC(=O)NCC3CCCO3)c(C)o2)cc1 (stereo not drawn)	–	–	–	–	–	–	·	·
Cc1cc(C)n2nc(/C(C#N)=C/c3ccccn3)c(C#N)c2n1	–	–	–	–	15.6	–	32.2	36.8
COc1ccc(-c2cc(C(F)(F)F)nc(S(=O)(=O)CCCC(=O)Nc3cccc(O)c3)n2)cc1OC	–	–	–	–	9.3	–	39.6	32.4
Cc1cc(C)cc(-n2c(SCC(=O)NCc3ccc4c(c3)OCO4)nc3ccccc3c2=O)c1	–	–	–	–	8.6	–	–	–
Cc1cc(C)cc(NC(=S)NN)c1	–	–	–	–	–	–	·	·
COc1cccc(C2=Nn3c(nnc3-c3ccccc3O)SC2)c1	–	–	–	–	–	–	·	·
O=C(c1cc2ccccc2o1)c1cccs1	–	–	–	–	8.3	–	116.9	40.2
Cc1ccc(COc2ccccc2C(=S)N2CCCC2)cc1	–	–	–	–	8.1	–	51	23
Cc1ccccc1CCNC(=O)Cn1nc(C)c2c(C)n(-c3ccccc3)nc2c1=O	–	–	–	–	–	–	·	·
COC(=O)[C@]12CCCCC=C1N(Cc1ccco1)C(=O)[C@H](CC(=O)N1CCC(c3ccccc3)CC1)C2	·	–	·	–	·	–	·	·
CCOC(=O)c1cc2c(=O)n3cccc(C)c3nc2n(CC(C)C)c1=NC(=O)c1ccco1	–	–	–	–	–	–	·	·
CC[n+]1c(/C=C/Nc2ccccc2)oc2ccc(OC)cc21	–	–	–	–	–	–	·	·
c1cn2c(Nc3ccc4c(c3)OCCO4)c(-c3ccc(N4CCOCC4)cc3)nc2cn1	–	–	–	–	8.8	–	56	18
COC(=O)N=Nc1c(O)[nH]c2ccc(Br)cc12	–	–	–	–	10.5	–	143.9	32.1
CC1CCCN(C(=O)c2nn(C)c3c2CSc2ccccc2-3)C1 (stereo not drawn)	–	–	–	·	9.6	–	30.0	12.0
